Test results as given in PubChem BioAssay.
Active and inactive are the calls of the source.

Experiments:
[1] = small molecules captured by biotinylated probe aFSTL3 – biochemical, small-molecule microarray, fluorescence 635/667, stem cell growth factor project, primary screen (AID 1064); details: higher = more signal;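 further: measures binding of the biotinylated anti-FSTL3 antibody to printed compounds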
[2] = binders from COS7 lysate, DM2A8 probe, primary screen, torsin A project, cell lysate, small-molecule microarray, fluorescence 635/667 (AID 1065); details: higher = more signal, COS7 lysate expressing mutant human TOR1A
[3] = small molecules captured by biotinylated probe aFGF2 – biochemical, small-molecule microarray, fluorescence 635/667, stem cell growth factor project, primary screen (AID 1067); details: higher = more signal;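 further: measures binding of biotinylated aFGF2 protein to printed compounds on slides; z-score merges feature fluorescence and signal-to-noise across triplicate slides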
[4] = small molecules captured by biotinylated probe aFGF10 – biochemical, small-molecule microarray, fluorescence 635/667, stem cell growth factor project, primary screen (AID 1071); details: higher = more signal;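 further: score merges 667 nm spot intensity and signal to noise from triplicate slides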
[5] = biological target: Neurogenic locus notch homolog protein 2 (Homo sapiens) (UniProt Q04721); assay: small molecules binding Notch2 protein – biochemical, small-molecule microarray, 635 nm fluorescence, stem cell growth factors, primary screen (AID 1073); details: higher = more signal
[6] = biological target: Pro-neuregulin-1, membrane-bound isoform (Homo sapiens) (UniProt Q02297); assay: small molecules binding neuregulin-1 protein – biochemical, small-molecule microarray, fluorescence 635/667, psychiatric disease protein project, primary screen (AID 1075); details: NRG1 binding, 635 nm fluorescence, higher = more signal;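 further: score combines 667 nm spot fluorescence with signal to noise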
[7] = system: Neuregulin-1 EGF-like domain; assay: small molecules binding NRG1 EGF domain – biochemical, small-molecule microarray, 635 nm fluorescence, primary screen (AID 1081); details: higher = more signal;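 further: binding of the protein to compounds printed on small-molecule microarray slides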
[8] = FRG1 expression reporter modulators in myotubes – cell-based, C2C12 myotubes, firefly/Renilla luciferase, luminescence, FRG1 inhibition for FSHD, primary screen (AID 1084); details: FRG1 promoter luciferase, higher = more signal, called active from +8 up or from −8 down
[9] = small molecules captured by biotinylated probe aFST – biochemical, small-molecule microarray, fluorescence 635/667, stem cell growth factor project, primary screen (AID 1086); details: higher = more signal;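 further: score merges 667 nm fluorescence with signal-to-noise of each printed compound spot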
[10] = binders of probe aHhip on microarray, primary screen, stem cell growth factor project, biochemical, small-molecule microarray, fluorescence 635/667 (AID 1087); details: higher = more signal;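 further: score merges spot fluorescence at 667nm with spot signal to noise ratio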

Chain of Neurogenic locus notch homolog protein 2 (Homo sapiens) (Q04721 whole entry, looked up, canonical isoform): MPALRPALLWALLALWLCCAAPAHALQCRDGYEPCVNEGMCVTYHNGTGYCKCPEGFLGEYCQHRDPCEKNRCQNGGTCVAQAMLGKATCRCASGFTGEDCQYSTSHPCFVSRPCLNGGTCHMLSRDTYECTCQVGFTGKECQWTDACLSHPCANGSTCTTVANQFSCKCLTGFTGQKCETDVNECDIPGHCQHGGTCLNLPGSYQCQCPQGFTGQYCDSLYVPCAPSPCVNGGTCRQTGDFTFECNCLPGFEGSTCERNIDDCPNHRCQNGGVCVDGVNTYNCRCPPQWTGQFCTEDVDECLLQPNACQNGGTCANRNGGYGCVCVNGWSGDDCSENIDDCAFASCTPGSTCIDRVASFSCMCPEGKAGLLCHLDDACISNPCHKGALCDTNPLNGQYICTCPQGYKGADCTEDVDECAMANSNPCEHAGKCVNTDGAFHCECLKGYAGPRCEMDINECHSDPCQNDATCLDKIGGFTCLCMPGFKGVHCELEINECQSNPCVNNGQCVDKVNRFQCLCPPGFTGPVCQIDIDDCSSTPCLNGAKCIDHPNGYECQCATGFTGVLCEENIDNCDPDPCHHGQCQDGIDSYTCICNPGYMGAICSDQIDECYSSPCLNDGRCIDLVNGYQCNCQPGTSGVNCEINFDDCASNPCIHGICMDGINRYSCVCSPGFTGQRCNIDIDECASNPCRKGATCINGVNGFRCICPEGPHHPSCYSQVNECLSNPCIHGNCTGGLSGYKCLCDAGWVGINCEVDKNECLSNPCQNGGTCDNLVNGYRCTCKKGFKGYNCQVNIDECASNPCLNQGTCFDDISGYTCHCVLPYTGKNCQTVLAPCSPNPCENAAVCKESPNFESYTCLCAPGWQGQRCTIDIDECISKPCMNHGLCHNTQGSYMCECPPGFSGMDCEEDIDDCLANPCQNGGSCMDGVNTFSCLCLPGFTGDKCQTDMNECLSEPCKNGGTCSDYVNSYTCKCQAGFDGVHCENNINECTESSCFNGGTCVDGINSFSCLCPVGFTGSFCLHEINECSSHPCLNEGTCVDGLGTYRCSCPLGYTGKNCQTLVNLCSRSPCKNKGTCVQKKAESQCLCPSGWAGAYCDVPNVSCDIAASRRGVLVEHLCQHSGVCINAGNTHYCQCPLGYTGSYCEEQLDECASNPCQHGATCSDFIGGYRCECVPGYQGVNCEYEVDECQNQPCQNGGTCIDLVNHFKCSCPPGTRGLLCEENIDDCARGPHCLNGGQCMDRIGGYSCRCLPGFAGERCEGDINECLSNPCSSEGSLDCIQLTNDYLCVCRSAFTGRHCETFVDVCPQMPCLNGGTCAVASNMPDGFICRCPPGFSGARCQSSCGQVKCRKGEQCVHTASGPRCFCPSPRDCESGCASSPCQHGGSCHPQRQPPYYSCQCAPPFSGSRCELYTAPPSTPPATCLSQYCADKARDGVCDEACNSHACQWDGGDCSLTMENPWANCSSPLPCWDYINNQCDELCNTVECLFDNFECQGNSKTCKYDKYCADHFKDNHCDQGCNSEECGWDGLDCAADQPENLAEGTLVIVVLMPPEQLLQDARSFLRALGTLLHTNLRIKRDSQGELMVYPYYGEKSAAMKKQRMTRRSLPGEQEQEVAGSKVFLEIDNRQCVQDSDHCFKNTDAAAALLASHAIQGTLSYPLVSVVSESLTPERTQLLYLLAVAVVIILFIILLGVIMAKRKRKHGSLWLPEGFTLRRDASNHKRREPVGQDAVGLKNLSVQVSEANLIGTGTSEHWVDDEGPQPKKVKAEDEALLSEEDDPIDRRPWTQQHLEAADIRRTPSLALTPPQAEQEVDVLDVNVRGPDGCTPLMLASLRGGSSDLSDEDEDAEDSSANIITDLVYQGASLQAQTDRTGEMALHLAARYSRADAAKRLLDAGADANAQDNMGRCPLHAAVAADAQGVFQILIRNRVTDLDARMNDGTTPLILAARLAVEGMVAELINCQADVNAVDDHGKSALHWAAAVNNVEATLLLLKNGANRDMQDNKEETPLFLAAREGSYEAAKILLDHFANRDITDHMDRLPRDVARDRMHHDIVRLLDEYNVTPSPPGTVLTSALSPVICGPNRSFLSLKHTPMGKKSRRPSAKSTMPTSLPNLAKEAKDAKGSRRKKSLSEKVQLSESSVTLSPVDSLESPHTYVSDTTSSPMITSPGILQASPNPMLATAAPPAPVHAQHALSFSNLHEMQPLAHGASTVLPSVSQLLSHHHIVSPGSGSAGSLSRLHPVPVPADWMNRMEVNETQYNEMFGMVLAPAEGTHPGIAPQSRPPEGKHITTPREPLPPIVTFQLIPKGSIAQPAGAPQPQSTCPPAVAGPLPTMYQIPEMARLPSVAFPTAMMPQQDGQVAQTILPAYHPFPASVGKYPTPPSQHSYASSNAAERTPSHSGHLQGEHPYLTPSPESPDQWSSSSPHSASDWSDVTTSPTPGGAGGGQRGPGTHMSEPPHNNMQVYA
Chain of Pro-neuregulin-1, membrane-bound isoform (Homo sapiens) (Q02297 whole entry, looked up, the tested form may be a part, canonical isoform): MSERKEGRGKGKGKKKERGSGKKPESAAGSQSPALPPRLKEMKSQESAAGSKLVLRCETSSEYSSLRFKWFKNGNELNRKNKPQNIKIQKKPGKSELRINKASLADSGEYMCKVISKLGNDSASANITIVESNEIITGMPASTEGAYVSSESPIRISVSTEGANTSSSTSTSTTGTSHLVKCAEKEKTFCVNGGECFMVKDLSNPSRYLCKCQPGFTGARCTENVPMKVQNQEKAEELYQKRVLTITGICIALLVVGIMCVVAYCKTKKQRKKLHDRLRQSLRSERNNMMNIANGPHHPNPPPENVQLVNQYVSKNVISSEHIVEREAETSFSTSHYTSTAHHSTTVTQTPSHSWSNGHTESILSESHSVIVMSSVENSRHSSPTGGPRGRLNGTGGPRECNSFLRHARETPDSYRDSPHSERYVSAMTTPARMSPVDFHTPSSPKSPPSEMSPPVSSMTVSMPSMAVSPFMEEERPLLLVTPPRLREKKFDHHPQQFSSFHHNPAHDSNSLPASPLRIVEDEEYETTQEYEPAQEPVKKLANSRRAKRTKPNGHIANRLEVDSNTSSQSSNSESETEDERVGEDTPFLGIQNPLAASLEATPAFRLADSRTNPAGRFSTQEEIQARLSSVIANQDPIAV

| SMILES | composite z-score [1] | composite z-score [2] | composite z-score [3] | composite z-score [4] | composite z-score [5] | composite z-score [6] | composite z-score [7] | z-score [8] | composite z-score [9] | composite z-score [10] |
| --- | --- | --- | --- | --- | --- | --- | --- | --- | --- | --- |
| CN(C)CCCC[C@@H]1NC(=O)[C@@H]2C[C@H](C(=O)NCCCCCNC(=O)CS)[C@H](c3ccc(O)cc3)N2C1=O | 0.174 | 0.522 | 0.0918 | 0.429 | 0.728 | 0.264 | 1.22 | 0.47 (inactive) | -0.0694 | 0.382 |
| Cc1ccc(S[C@]2(C(=O)NCCN3CCOCC3)CC(=O)N(C3Cc4ccccc4C3)[C@@H]2c2ccc(CO)cc2I)cc1 | 1.1 | 0.677 | -0.19 | -0.761 | -1.11 | 1.69 | 0.544 | -0.974 (inactive) | 0.336 | -0.0994 |
| COc1cc2c(cc1OC)CN(C(=O)[C@H]1[C@@H]3C(=O)O[C@@H](c4ccccc4)[C@@H](c4ccccc4)N3[C@@H](c3ccccc3OCCO)[C@]13C(=O)Nc1ccc(C#CC4(O)CCCCCC4)cc13)CC2 | -0.0648 | 0.705 | 0.0605 | 1.01 | 1.1 | 1.76 | 1.35 | -2.24 (inactive) | 0.319 | 0.245 |
| CCCNC(=O)[C@@H]1c2ccccc2C(=O)N(C2CCCCC2)[C@H]1c1ccc(CO)cc1 | -0.162 | 0.325 | -0.0374 | 0.549 | 1.41 | 1.16 | 1.29 | -0.0971 (inactive) | 0.56 | 0.0785 |
| COCCCNC(=O)[C@@H]1c2ccccc2C(=O)N(CC23CC4CC(CC(C4)C2)C3)[C@H]1c1ccc(CO)cc1 | 0.621 | 0.173 | 0.177 | 0.325 | 1.46 | -0.0557 | 1.1 | -2.03 (inactive) | 0.327 | 0.0053 |
| CCOC(=O)C[C@H]1[C@H](OC(=O)c2cc3ccccc3oc2=O)[C@@H](NC(=O)c2ccc3ccccc3c2)c2cc(OCCCO)ccc2N1C(=O)c1ccc2ccccc2n1 | -0.522 | 0.128 | -0.0336 | 1.11 | 1.09 | 0.384 | 1.03 | -0.881 (inactive) | 0.518 | -0.0994 |
| CO[C@H]1O[C@H](CO)[C@@H](OC(=O)Nc2ccc(Oc3ccccc3)cc2)[C@H](OC(=O)Nc2ccccc2-c2ccccc2)[C@H]1OC(=O)Nc1ccccc1-c1ccccc1 | -0.448 | 0.44 | 0.104 | 1.04 | 1.51 | 1.52 | 1.35 | -0.441 (inactive) | 0.33 | -0.0672 |
| C=CCNC(=O)[C@@H]1[C@H]2C(=O)O[C@H](c3ccccc3)[C@H](c3ccccc3)N2[C@H](c2ccc(OCCO)cc2)[C@@]12C(=O)N(C(=O)OCCOC)c1ccc(C#CC3(O)CCCCCC3)cc12 | 1.33 | 1.16 | 0.126 | 0.552 | 1.42 | 0.508 | 1.03 | 0.132 (inactive) | 0.624 | -0.322 |
| C[C@H]1NC(=O)[C@@H](C)NC(=O)[C@@]23C(=O)N[C@@H](Cc4ccccc4)C2[C@H](C)[C@@]2(C)O[C@H]2C3/C=C/C/C=C\CNC1=O (stereo not given in full) | -0.372 | -0.0794 | -0.083 | -0.167 | -0.269 | 0.631 | 0.812 | 0.0028 (inactive) | -0.41 | -0.34 |
| CC(C)NC(=O)[C@@]1(Cc2ccccc2I)c2ccccc2C(=O)N(C2CCCCC2)[C@H]1c1ccc(CO)cc1 | -0.107 | 0.072 | 0.0402 | 0.87 | 1.18 | 1.86 | 1.38 | -2.62 (inactive) | 1.38 | 0.0505 |
| C[C@]1(C(=O)NCCN2CCOCC2)c2ccccc2C(=O)N(Cc2ccccc2)[C@H]1c1ccc(CO)cc1 | -0.0452 | 0.789 | 0.0008 | -0.425 | -0.522 | 1.35 | 1.26 | -0.351 (inactive) | -0.352 | -0.0346 |
| COc1ccc(-c2cc3c(c(-c4ccccc4)n2)[Si](C(C)C)(C(C)C)O[C@H]3c2ccccc2)cn1 | -0.248 | 0.0094 | -0.106 | 0.144 | 0.241 | 0.0264 | 0.335 | -0.68 (inactive) | -0.116 | 0.316 |
| COc1cc(Cc2cc3c(c(CCc4ccccc4)n2)[Si](C(C)C)(C(C)C)OC3)cc(OC)c1OC | -0.0934 | -0.0736 | -0.146 | -0.108 | -0.0899 | -0.35 | -0.233 | 0.311 (inactive) | 0.337 | -0.0672 |
| COCCOC(=O)N1C(=O)[C@@]2(c3cc(C#CCNC(N)=O)ccc31)[C@H](c1ccc(OCCO)cc1)N1[C@H](c3ccccc3)[C@H](c3ccccc3)OC(=O)[C@H]1[C@@H]2C(=O)Nc1nc2ccccc2s1 | 1.02 | 0.208 | -0.0399 | 0.371 | -0.97 | 0.396 | -0.757 | 3.98 (inactive) | 0.98 | 0.136 |
